The panel holds about 83,000 compounds, 20% with a hit somewhere; the sample as a whole holds those more often.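 Cell lines were cultured in 96-well plates, exposed to a single compound concentration, and assessed for percent growth 48 hours later.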 The source made the active and inactive calls. The calls were made as follows: active = growth percent below 10; inactive = the rest.
What follows are compounds tested on SR leukemia (assay: NCI-60 one-dose screen, 48 h (100 = growth as untreated, 0 = no growth, -100 = all killed)). Settings: 10 µM.

Row | SMILES | growth
1 | COc1ccc2nc(Cl)c(Cn3nnc(Cc4ccccc4)n3)cc2c1 | 22.9% (inactive)
2 | C=C/C(C)=C/C[C@]1(C)[C@H](C)[C@@H](OC(=O)CCC)[C@H](O)[C@@]23C(=C[C@H](OC)C[C@@H]12)[C@@H](OC(=O)CCC)O[C@H]3OC(C)=O | -20.2% (active)
3 | COc1ccc(-c2cc(-c3cc(OC)ccc3OC)nc(N)c2C#N)cc1 | 43.9% (inactive)
4 | COc1ccc(-c2nn(-c3cccc(Cl)c3)cc2-c2cc(-c3ccccc3)nc(N)n2)cc1 | 11.3% (inactive)
5 | COc1ccccc1-n1c(-c2sc(NC(C)=O)nc2C)n[nH]c1=S | 79.5% (inactive)
6 | COc1cc2c3c(n(C4CCN(C)CC4)c(=O)c2cc1OC)-c1cc2c(cc1C3=O)OCO2 | 7.92% (active)
7 | COc1cc(-c2ccc[nH]2)[nH]c1/C=C1\N=C(C)C(C(=O)NC(C)C)=C1C | -15.5% (active)
8 | COc1ccc(-c2nn(-c3cccc(Cl)c3)cc2C=C(C#N)C#N)cc1 | -61.6% (active)
9 | Fc1ccc2[nH]cc(-c3nc(-c4ccsc4)cs3)c2c1 | 86.2% (inactive)
10 | CCn1c2ccc(O)cc2c2c(C)c3c[n+](C)ccc3c(C)c21 | 21.2% (inactive)
11 | CC[C@H]1OC(=O)[C@H](C)[C@@H](O[C@H]2C[C@@](C)(OC)[C@@H](O)[C@H](C)O2)[C@H](C)[C@@H](O[C@@H]2O[C@H](C)C[C@H](N(C)C)[C@H]2O)[C@](C)(OC)C/C(C)=C2/O[C@@]1(C)C=C2C | 14.8% (inactive)
12 | N#Cc1c(-c2ccc(Cl)cc2)cc(-c2cc(O)ccc2O)nc1N | 21.7% (inactive)
13 | COc1cc2c3c(n([C@@H]4CCOC4)c(=O)c2cc1OC)-c1cc2c(cc1C3=O)OCO2 | 15.1% (inactive)
14 | COc1ccc(-c2cc(-c3ccccc3)nc(SCCCCCCC(=O)NO)n2)cc1 | 21.1% (inactive)
15 | COc1ccc(-c2nn(-c3cccc(Cl)c3)cc2-c2c(C#N)c(=O)n3[nH]c(-c4ccccc4)nc3c2C#N)cc1 | 71.2% (inactive)
16 | Clc1nc2ccccc2cc1Cn1nnc(Cc2ccccc2)n1 | 37% (inactive)
17 | CN1CCc2c(sc3nc4n(-c5ccc(Cl)cc5)cnn4c(=O)c23)C1 | 120% (inactive)
18 | O=C(CCCCNC(=O)c1nc(-c2ccccc2)n(-c2ccccc2)n1)NO | 76% (inactive)
19 | Cc1c2c[n+](C(C)C)ccc2c(C)c2c1[nH]c1ccccc12 | 20.8% (inactive)

Row | SMILES | growth
20 | Cc1c2cnccc2c(C)c2c1c1cc(O)ccc1n2C(C)C | -17.1% (active)
21 | CC(C)(C)OC(=O)CN1CCc2c(sc3ncnc(N/N=C/c4cccc5ccccc45)c23)C1 | 18.2% (inactive)
22 | Nc1nc(-c2cccnc2)nc2c1sc(=S)n2-c1ccccc1 | 113% (inactive)
23 | CC(C)(C)OC(=O)N1CCc2c(sc3ncnc(N/N=C/c4cccc(Br)c4)c23)C1 | 29.4% (inactive)
24 | O=C(CCCSc1nc(-c2ccc(Cl)cc2)cc(-c2ccc(Cl)cc2)n1)NO | 7.59% (active)
25 | CN1CCc2c(sc3nc4n(-c5ccc(Cl)cc5)c(=O)[nH]n4c(=O)c23)C1 | 97.6% (inactive)
26 | CCNc1nc(C(F)(F)F)nc2c1sc(=S)n2-c1ccccc1 | 83.5% (inactive)
27 | IC(I)I | 122% (inactive)
28 | Cc1cc(NC(=O)c2ccc(C)c(Nc3nccc(-c4cccnc4)n3)c2)cc(-n2cnc(C)c2)c1 | -22.3% (active)
29 | c1cncc(-c2csc(-c3c[nH]c4ccccc34)n2)c1 | 70% (inactive)
30 | Cc1ccc(NC(=S)NNC(=S)Nc2ccc(C)cc2)cc1 | 27.4% (inactive)
31 | Cc1ccc(C2=NN(c3ccc(S(C)(=O)=O)cc3)C(=O)CC2)cc1 | 4.47% (active)
32 | CCc1ccc(C2=NN(c3ccc(S(C)(=O)=O)cc3)C(=O)CC2)cc1 | 4.42% (active)
33 | COc1ccc(-c2nn(-c3cccc(Cl)c3)cc2/C=C2\NC(=S)N(c3ccc(Cl)cc3)C2=O)cc1 | -69.6% (active)
34 | COc1ccc(-c2nn(-c3cccc(Cl)c3)cc2-c2c(C#N)c(=O)n3[nH]c(-c4ccc(C)cc4)nc3c2C#N)cc1 | 1.64% (active)
35 | c1cnc2[nH]cc(-c3nc(-c4ccsc4)cs3)c2c1 | 87.7% (inactive)
36 | O=C1NC(=O)c2c(CCCSc3nc4ccccc4c(=O)n3CCc3ccccc3)cccc21 | 66.6% (inactive)
37 | CCOC(=O)c1sc2ncnc(Nc3ccc4c(cnn4C(=O)Nc4ccc(C)c(Cl)c4)c3)c2c1C | 79.2% (inactive)

— PubChem BioAssay (NCI)
